Screening results as filed in PubChem BioAssay.
Shown are actives, neighbours in structure and some others; about 12% of the full set was active somewhere.
Shiga inhibitor: Shiga toxin inhibition | Vero cells, Shiga toxin protein synthesis inhibition reporter | inhibition, % at 38.7 µM | 290,000 tested, 9.2% active | AID 2315; in the data active = inhibition mostly above about 28%, no sharp cut-off; inactive = mostly below about 43%
Cycloheximide cs: counter-screen for Shiga toxin inhibitors: cycloheximide protein synthesis inhibition. cell reporter, cycloheximide protein synthesis inhibition counterscreen. max response, %. 300,000 tested, 12% active. AID 2314; in the data active = max response mostly above about 13%, no sharp cut-off; inactive = mostly below about 14%; also: read at 38.3 µM for the half of the compounds with a filed dose
SARS PLP yeast: SARS-CoV PLP inhibition in yeast; AID 485353; 330,000 tested, 0.19% active; Potency, µM (top dose mostly 32.9 µM), most hits filed as activators; S. cerevisiae expressing SARS-CoV PLpro, growth rescue; also: nearly all actives have a fitted effect of over 55% in size
NS1 function inh: blocks influenza NS1 protein function; Potency, µM (highest dose often 46.1 µM); 270,000 tested, 0.4% active; AID 2326; also: actives are rising curves; nearly all actives have a fitted effect of over 50% in size
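Read-out: OD600 growth recovery of NS1-expressing budding yeast. Cells grown overnight at 30C in -URA glucose medium, washed, resuspended and diluted 1:100 in 2% galactose assay medium, pH 6.0. Same strain lacking NS1 served as positive control.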
Large screens that a line does not name were inactive. Unless noted, calls follow the shape of the full dose curve.

COc1ccc(C(C)=O)cc1CSc1ccc(S(=O)(=O)N2CCCCC2)cn1	none (no result: Shiga inhibitor, Cycloheximide cs, NS1 function inh)
O=C(N/N=C/c1ccc(OC(=O)c2ccccc2)cc1)c1cccc(O)c1	none (no result: NS1 function inh)
CC(C)c1ccc(/C=C/C(=O)Nc2nncs2)cc1	Shiga inhibitor 33, Cycloheximide cs 49
CCN(CC)S(=O)(=O)c1cc(NC(=O)Cn2ncc(Cl)c(Cl)c2=O)ccc1C	Cycloheximide cs 32
CCOC(=O)c1[nH]c(C)c(CC(C)C)c1C	Cycloheximide cs 20.4 (no result: NS1 function inh)
COc1cccc(-c2nc3sc4c(c3c(=O)[nH]2)CCCCC4)c1	Shiga inhibitor 75, Cycloheximide cs 21
CCOC(=O)C1=CN(Cc2cccc(-c3cccnc3)c2)S(=O)(=O)N(C)C1C (stereo not drawn)	none (no result: Shiga inhibitor, Cycloheximide cs, NS1 function inh)
COc1ccc(CCC(=O)Nc2ncc(C)s2)cc1	Shiga inhibitor 35.3, Cycloheximide cs 16.9
O=S(=O)(NCC1CCCO1)c1ccc(-c2ccc(Cl)cc2)cc1 (stereo not drawn)	Cycloheximide cs 17 (no result: NS1 function inh)
CC(C)NC(=O)c1ccc2c3n(nc2c1)-c1ccc(Cl)cc1CO3	Shiga inhibitor 60, Cycloheximide cs 21
CC(=O)N1CCN(C2c3cccc4cccc(c34)C2NS(=O)(=O)c2ccccc2)CC1 (stereo not drawn)	none
C(=N\n1cnnc1)/c1cccc(OCCOc2ccccc2)c1	Shiga inhibitor 94, Cycloheximide cs 20
Nc1n[nH]c(N)c1N=Nc1ccccc1	none
Cc1ccccc1CN1CCN(C(=O)c2cccc3ccccc23)CC1	none
CCn1cc(C(=O)Nc2cccc(C(=O)OC)c2)c(=O)c2ccc(C)nc21	none
CC(=O)/C(C#N)=C1\NC(=O)C(Cc2ccccc2)S1 (stereo not drawn)	none
O=C(COC(=O)C1COc2ccccc2O1)Nc1cccc(Cl)c1 (stereo not drawn)	none (no result: Shiga inhibitor, Cycloheximide cs, NS1 function inh)
O=C(/C=C/c1cccc([N+](=O)[O-])c1)NCCSc1ccccc1	Cycloheximide cs 17
O=C(Nc1ccc2c(c1)OCO2)C1CC(c2ccc(Cl)cc2)=NO1 (stereo not drawn)	none
Cc1ccc(S(=O)(=O)N(C)C[C@@H]2Oc3ccc(NS(C)(=O)=O)cc3CC(=O)N([C@H](C)CO)C[C@@H]2C)cc1	none (no result: Shiga inhibitor, Cycloheximide cs, NS1 function inh)
COc1ccc(NC(=O)C(=O)NCC2CCCN2S(=O)(=O)c2ccc(C)cc2)cc1 (stereo not drawn)	none (no result: Shiga inhibitor, Cycloheximide cs, NS1 function inh)
COc1ccc(-c2csc(NC(=S)NC(=O)c3cc4ccccc4o3)n2)cc1Br	Cycloheximide cs 14
COC(=O)C(CCSC)NC(=O)c1cc2c(n(-c3ccc(C)cc3)c1=O)CCCC2=O (stereo not drawn)	Cycloheximide cs 19
Oc1ccccc1/C=N/Nc1cc(N2CCCC2)nc(N2CCCC2)n1	Cycloheximide cs 12
CC(C)(C)C(=O)Nc1nnc(CC(=O)NCc2ccccc2)s1	none
O=C(SCc1cccc2ccccc12)c1ccc(Cl)cc1	none (no result: Shiga inhibitor, Cycloheximide cs, SARS PLP yeast)
CCC(C)c1ccc(NC(=O)c2cccs2)cc1 (stereo not drawn)	Shiga inhibitor 59, Cycloheximide cs 30
O=C(N/N=C/c1ccc(N2CCOCC2)cc1)c1cccs1	Shiga inhibitor 79, Cycloheximide cs 39 (no result: NS1 function inh)
CS(=O)(=O)c1nc(S(=O)(=O)c2ccc(Cl)cc2)c(NCCCN2CCCC2=O)s1	none
O=C(NNC(=O)c1ccccc1Br)c1cccs1	Shiga inhibitor 65, Cycloheximide cs 26
CN(C(=O)CSC1=Nc2ccccc2C2=NC(c3ccccc3)C(=O)N12)C1CCCCC1 (stereo not drawn)	none
CN(CC(=O)Nc1cc(S(=O)(=O)N2CCCC2)ccc1Cl)Cc1cccs1	none
CCOC(=O)Nc1ccc(N2CCOCC2)c(S(=O)(=O)N2CCOCC2)c1	none
COc1c(Cl)cc(Cl)cc1C(=O)Nc1ccc(NC(=O)c2cccs2)cc1	none
Cc1ccc(NC(=S)N2CCCCC2CO)cc1C (stereo not drawn)	Cycloheximide cs 15
COC(=O)CC(=O)CSc1nc2c(cc1C#N)CCCCC2	Shiga inhibitor 105, Cycloheximide cs 46
COc1ccc(CC(=O)Nc2cccc(C(=O)O)c2C)cc1	Cycloheximide cs 15, NS1 function inh inconclusive
CCOC(=O)Cn1nc(-c2ccccc2)nc1-c1ccccc1	Cycloheximide cs 26
O=C1NC(=O)C(Cc2ccc(OCCN3COc4ccccc4C3=O)cc2)S1 (stereo not drawn)	Cycloheximide cs 25 (no result: SARS PLP yeast, NS1 function inh)
CCn1c(C)cc(/C=C2\NC(=O)N(Cc3ccc(Cl)cc3)C2=O)c1C	none
Clc1ccc(SCc2cn3ccccc3n2)cc1	Shiga inhibitor 54, Cycloheximide cs 37 (no result: NS1 function inh)
CCCCN=CC1=C(O)C(C(=O)OC)C(C)(C)CC1=O (stereo not drawn)	none
COc1ccc2nc(NC(=O)CSc3nccc(C)n3)sc2c1	none
Cc1ccc(C2(C)NC(=O)N(CC(=O)Nc3ccc(Cl)c(S(=O)(=O)N4CCCCC4)c3)C2=O)cc1 (stereo not drawn)	none (no result: Shiga inhibitor, Cycloheximide cs, NS1 function inh)
O=C1CC(N2CCc3ccccc32)C(=O)N1c1ccccc1 (stereo not drawn)	Shiga inhibitor 73
OC(CNCc1cccs1)c1ccccc1 (stereo not drawn)	none
CCOC(=O)c1ccccc1NC(=O)c1cc2ccccc2o1	none
COc1ccc(COc2ccccc2C(=O)Nc2ccccn2)cc1[N+](=O)[O-]	none
Cc1nc2ccccc2nc(C)c1=NOCC(=O)N(c1ccccc1)C(C)C	Shiga inhibitor 115.6, Cycloheximide cs 61.1
Fc1ccc(/C=N/n2cnn(Cc3ccccc3Cl)c2=S)cc1	none (no result: NS1 function inh)
Cc1cccc(C)c1NC(=O)Nc1cccs1	none
CC(C)(C)c1ccc(C(=O)NCc2ccc(Cl)cc2)cc1	none
O=C(Cn1cnc2ccccc21)c1ccc(Cl)cc1	Cycloheximide cs 28
CC(C)CN(C(=O)COC(=O)c1ccc2c(c1)OCO2)c1c(N)n(Cc2ccccc2)c(=O)[nH]c1=O	none (no result: Shiga inhibitor, Cycloheximide cs, NS1 function inh)
Cc1cc(-n2cnc(-c3cn[nH]c3C)n2)no1	Shiga inhibitor 72
Fc1ccc(Oc2nc(-c3ccccn3)nc3ccccc23)cc1	Shiga inhibitor 67.3, Cycloheximide cs 51.4
CCCCc1nc2cc(C(=O)N(C)CCc3cn[nH]c3)ccc2o1	Shiga inhibitor 61, Cycloheximide cs 51
O=C(Nc1ccc2nn(-c3ccccc3)nc2c1)c1ccco1	Shiga inhibitor 72.1, Cycloheximide cs 46.6
CC(C)(C)c1ccc(C(=O)NCC(=O)OCC(=O)Nc2nc(-c3ccc(F)cc3)cs2)cc1	none (no result: NS1 function inh)
O=C(CCCN=C1NS(=O)(=O)c2ccccc21)OCc1ccccc1	none (no result: Shiga inhibitor, Cycloheximide cs, NS1 function inh)
CCCC(=O)Nc1nnc(S(=O)(=O)N(CC)c2ccc(OC)cc2)s1	none
C/C(=N\NC(=O)c1cccc(C)c1O)c1ccc(NC(=O)Cc2ccccc2)cc1	Shiga inhibitor 45, Cycloheximide cs 39
C/C(=N\Nc1ccccn1)c1ccc2c(c1)OCO2	Shiga inhibitor 72, Cycloheximide cs 44
CCNC(=S)N1CCN(S(=O)(=O)/C=C/c2ccccc2)CC1	none
Cc1ccc(C(=O)Nc2ccc3nc(C)sc3c2)s1	Shiga inhibitor 112, Cycloheximide cs 43
O=C(c1ccc2nc(Cc3ccccc3F)oc2c1)N1CC[C@H](O)C1	Shiga inhibitor 38.9, Cycloheximide cs 29.5
Clc1c(-c2ccccc2)nnn1-c1ccccc1	Shiga inhibitor 105, Cycloheximide cs 56
